# Screening results deposited in PubChem by several laboratories.
# A selection: hits, their analogues and other compounds. The true share with any hit is near 2.2%.
# FXN GAA850 act: frataxin GAA850 promoter activation; HEK293 lucGAA850 FXN promoter luciferase reporter, 24 h; percent of 10 µM SAHA response; activation, % at 6 µM; 360,000 compounds, 0.56% hits;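 active means activation above the average of all compounds screened plus 3 SD, cutoff fixed separately per campaign, cut at about 7.5% in these data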;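 further: 0% = DMSO wells and 100% = 10 µM SAHA wells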
# Hsp70 activator: transcriptional activators of Hsp70; HeLa Hsp70 promoter luciferase reporter, luminescence; scaled: vehicle 0, proteasome-inhibitor control 100%; activation, % at 10 µM; 200,000 compounds, 0.04% hits; AID 1203;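 active means activation above the mean across all tested compounds plus 3 SD, cutoff set per campaign, cut at about 5.5% in these data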;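 further: 100% = MG132 at 30 µM as the positive control and 0% = DMSO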
# HIF act: HIF pathway transcriptional activation; U2OS HRE-luciferase reporter, luminescence; normalized: DMSO 0%, desferrioxamine 100%; activation, % at 7.5 µM (by protocol); 300,000 compounds, 0.32% hits;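 active means mean activation of at least 10% of the iron chelator positive control signal, with at least half of replicates also reaching 10%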
# SMARCA2 activ: activators of SMARCA2 function; MG213 cells, MMTV-luciferase reporter, dexamethasone, overnight; activation, % at 9.1 µM; AID 652017; 370,000 compounds, 1% hits; in the data active means activation above about 7.8%;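 further: 0% = vehicle wells and 100% = reference activator wells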
# GalR3 antagonist: human GalR3 antagonism; 360,000 compounds, 0.44% hits; inhibition, % at 3 µM; O60755; HEK293 GalR3-CNG cAMP membrane potential fluorescence; galR3 body fused to GalR1 C-terminus; AID 651719;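 active means inhibition above the screen-wide average plus 3 SD, cut at about 13% in these data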;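 further: forskolin and galanin both at EC90 stimulate the cells; cAMP rise reported by CNG channel membrane potential dye signal; 0% = forskolin plus galanin with DMSO and 100% = forskolin alone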
# Target sequence (O60755 1-299 limits assumed): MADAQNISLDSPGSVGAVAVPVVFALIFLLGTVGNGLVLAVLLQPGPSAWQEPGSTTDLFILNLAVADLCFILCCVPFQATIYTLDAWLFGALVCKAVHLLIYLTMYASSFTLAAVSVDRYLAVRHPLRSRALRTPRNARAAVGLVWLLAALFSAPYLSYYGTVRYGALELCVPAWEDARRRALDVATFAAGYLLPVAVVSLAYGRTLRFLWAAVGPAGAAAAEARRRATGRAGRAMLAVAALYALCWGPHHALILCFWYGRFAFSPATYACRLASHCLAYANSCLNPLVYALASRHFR
# GAA30 FXN cntr: counter-screen for GAA850 frataxin promoter activators: GAA30 promoter activation. shares compounds with FXN GAA850 act. HEK293 lucGAA30 FXN promoter luciferase, 24 h; DMSO = 0%, 5 µM ipriflavone = 100%. activation, % at 6 µM. 1,900 compounds, 66% hits. AID 588350;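 active means mean activation above the mean of solvent-only control wells plus 3 SD, cut at about 22% in these data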;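 further: counterscreen of GAA850 promoter hits where activity marks nonselective or luminescence artifacts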
# GAA850 confirm: GAA850 FXN promoter activation confirmation. AID 588351. activation, % at 6 µM. shares compounds with FXN GAA850 act. HEK293 lucGAA850 FXN promoter luciferase reporter, 24 h; 100% = activation by SAHA. 1,900 compounds, 86% hits;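 active means mean activation above a set limit taken from the primary screen, cut at about 8% in these data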;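 further: 0% = DMSO wells and 100% = 10 µM SAHA wells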
# * marks the source's active call; other numbers are inactive results; . = no result given.
SMILES,FXN GAA850 act,Hsp70 activator,HIF act,SMARCA2 activ,GalR3 antagonist,GAA30 FXN cntr,GAA850 confirm
CCOc1ccc2oc(=O)cc(C)c2c1,3,0,1,1,-3,.,.
Oc1ccc(Nc2ncnc3c2oc2ccccc23)cc1,12*,.,6,3,-9,143*,40*
CCOC(=O)c1sc(N2C(=O)C(O)=C(C(=O)c3ccc(C)o3)C2c2cccc([N+](=O)[O-])c2)nc1C (stereo not given),4,.,0,4,3,.,.
CCOC(=O)c1cc2c(=O)n3ccccc3nc2n(CCCOC)c1=NC(=O)C(C)(C)C,4,0,0,-1,2,.,.
Fc1cccc(F)c1/C=C/c1ccc2ccccc2n1,8.0*,0,-1,3,6,108*,34*
CC(C)Cc1ccc(C(C)C(N)=NCCc2ccccc2)cc1 (stereo not given),11*,.,-29,-4,-9,-22,36*
Cc1cccc(NC(=O)NC2CCCCCCC2)c1,7.6*,.,.,6,-3,102*,36*
O=C(Nc1ncccc1O)c1ccc(S(=O)(=O)Nc2ccccc2)cc1,20*,.,72*,-1,-4,52*,47*
COC(=O)[C@]12C[C@H](CC(=O)NCC34CC5CC(CC(C5)C3)C4)C(=O)N(Cc3ccccc3)C1=C[C@H](C1CCCC1)O[C@@H]2C,.,.,.,-2,-5,.,.
O=C(Cc1c[nH]c2ccccc12)Nc1ccc(Nc2cccnc2)c(-c2ccc(Cl)c(Cl)c2)c1,.,.,.,-2,-5,.,.
CC1(C)Oc2ccc(C(=O)N3CCCC3)cc2NC1=O,.,.,.,3,.,.,.
Nc1ccc2nc(-c3cc(Cl)c(N)c(Cl)c3)[nH]c2c1,8.3*,0,3,2,-3,160*,50*
CCN(C)C(=O)CN1C(=O)C2CCCCN2C(=O)c2ccccc21 (stereo not given),.,.,.,-6,.,.,.
CCOC(=O)c1cnc(SCc2ccccc2)nc1N,9.9*,0,1,8,-9,117*,39*
COc1ccccc1-c1ccc2c(c1)C(C)(Cc1cccc(C#N)c1)C(=O)N2 (stereo not given),11*,.,.,-4,-5,10,8.1*
Cc1ccc(NC(=O)NC2CCCCCCC2)cc1C,9.7*,.,.,4,-3,93*,36*
O=C(O)c1ccc(N/N=C/c2ccc(-c3ccccc3)cc2)cc1,8.7*,0,2,0,-4,88*,31*
CC(=O)N/C(=C\c1ccccc1)C(=O)OCC(=O)NC(C)C12CC3CC(CC(C3)C1)C2 (stereo not given),13*,0,-1,-4,-10,30*,13*
Cn1c2nc3ccccc3c-2nc2ccccc21,11*,.,.,6,-6,115*,35*
Nc1nc(CSc2ccccc2)nc(N2CCCCC2)n1,7.9*,0,1,2,-7,98*,29*
COC(=O)[C@]12C[C@H](CC(=O)NCc3ccc(C)o3)C(=O)N(Cc3cccc4ccccc34)C1=C[C@H](C(C)(C)C)O[C@@H]2C,.,.,.,-5,.,.,.
O=C(Nc1ccccc1O)c1csc2c1CCCC2,11*,0,3,-1,-2,119*,44*
CCOC(=O)c1sc(NC(=O)c2cc3ccccc3o2)nc1C,2,-1,3,3,-2,.,.
N#C/C(=C\c1ccc(Cl)c([N+](=O)[O-])c1)c1ccccn1,0,0,-3,1,-4,.,.
COc1cc2ccccc2cc1C(=O)Nc1ccccc1Cl,8.2*,.,5,5,-10,121*,39*
SMILES,FXN GAA850 act,Hsp70 activator,HIF act,SMARCA2 activ,GalR3 antagonist,GAA30 FXN cntr,GAA850 confirm
COc1cc(/C=C(\C#N)c2nc3ccccc3[nH]2)ccc1OC(=O)c1ccco1,7.8*,0,2,2,8,119*,35*
COc1ccc(S[C@]2(C(=O)N3CCOCC3)CC(=O)N(C(=O)C3CC3)[C@@H]2c2ccc(OC)cc2)cc1,.,.,.,-3,.,.,.
CCOC(=O)c1c(C)nc2c3ccccc3ccn12,8.1*,0,1,7,-2,118*,44*
CCOC(=O)[C@@]12CCC3=C1N(CCC3)C(=O)[C@H](CC(=O)NCCCCc1ccccc1)C2,.,.,.,-2,.,.,.
Cc1ccc2nc(Nc3ccc4[nH]c(=O)[nH]c4c3)c(-n3nc(C)cc3C)nc2c1,9.1*,0,2,5,1,77*,29*
Cn1c(O)c(N=NC(=O)c2ccco2)c2ccccc21,8.4*,0,0,5,-1,144*,38*
CCS(=O)(=O)N1Cc2ccccc2CC1C(=O)Nc1nccs1 (stereo not given),8.2*,0,2,0,4,109*,38*
C[C@@H]1CN(Cc2nc(-c3cccs3)no2)C[C@H](C)O1,5,0,0,-2,4,.,.
Cc1cc([N+](=O)[O-])nn1Cc1ccc(C(=O)N/N=C/c2ccc(F)cc2)cc1,0,.,0,-1,0,.,.
Nc1ccc(N=Nc2ccc(O)cc2)c(N)n1,1,.,.,0,-4,.,.
O=C(CCc1ccccc1)N[C@H]1[C@@H](OC(=O)c2cccnc2)CCC[C@@]12C(=O)N(Cc1ccccc1)c1ccccc12,.,.,.,-6,.,.,.
Nc1nc(N)nc(-c2cc([N+](=O)[O-])ccc2O)n1,17*,.,.,0,-1,69*,51*
O=C(N/N=C/c1ccccn1)c1cc([N+](=O)[O-])cc([N+](=O)[O-])c1,14*,0,2,2,-6,-82,-17
O=[N+]([O-])c1cc(S(=O)(=O)C(F)(F)F)ccc1Sc1nc2ccccc2s1,13*,0,6,1,-2,-7,38*
Nc1ccc(Nc2nc(-c3cc4ccccc4oc3=O)cs2)cc1,9.0*,0,1,2,-2,74*,32*
CCOC(=O)C1CCN(S(=O)(=O)c2cccc(-c3csc(C)n3)c2)CC1,8.4*,0,0,-1,-2,6,3
CCS(=O)(=O)N1Cc2ccccc2CC1C(=O)Nc1nc(C)cs1 (stereo not given),7.9*,0,2,0,-5,79*,33*
O=C(Nc1ccc(S(=O)(=O)Nc2cnc3ccccc3n2)cc1)c1ccc(Cl)cc1Cl,2,.,0,-1,-4,.,.
Cc1cc(C(=O)NCCc2ccccc2)ccc1[N+](=O)[O-],3,0,2,6,9,.,.
COc1ccc(N(CCCN2C(=O)c3cccc4cccc(c34)C2=O)C(=O)c2cccnc2)cc1,2,0,0,2,2,.,.
Nc1nc(-c2cccnc2)nc2sc3c(c12)CCCC3,10*,0,1,6,-3,108*,53*
COC(=O)[C@H]1[C@@H](O)[C@@]2(O)c3c(OC)cc(OC)cc3O[C@@]2(c2ccc(OC)cc2)[C@@H]1c1ccc(F)cc1,.,.,.,-10,-4,.,.
